RORgamma inh = blocks mouse ROR gamma transcriptional activity; P51450; Potency, µM (highest dose often 53.6 µM), for inactives: at the top dose activity change, negative = inhibition, actives largely listed as inhibitors; Drosophila S2 Gal4-RORgamma UAS-luciferase reporter, 20 h; actives 5.4% (n = 310,000); further: on the % scale 0 is the no-effect control and ±100 the full control effect; nearly all actives have a fitted effect of over 60% in size
Target sequence (P51450 whole entry, looked up, the tested form may be a part): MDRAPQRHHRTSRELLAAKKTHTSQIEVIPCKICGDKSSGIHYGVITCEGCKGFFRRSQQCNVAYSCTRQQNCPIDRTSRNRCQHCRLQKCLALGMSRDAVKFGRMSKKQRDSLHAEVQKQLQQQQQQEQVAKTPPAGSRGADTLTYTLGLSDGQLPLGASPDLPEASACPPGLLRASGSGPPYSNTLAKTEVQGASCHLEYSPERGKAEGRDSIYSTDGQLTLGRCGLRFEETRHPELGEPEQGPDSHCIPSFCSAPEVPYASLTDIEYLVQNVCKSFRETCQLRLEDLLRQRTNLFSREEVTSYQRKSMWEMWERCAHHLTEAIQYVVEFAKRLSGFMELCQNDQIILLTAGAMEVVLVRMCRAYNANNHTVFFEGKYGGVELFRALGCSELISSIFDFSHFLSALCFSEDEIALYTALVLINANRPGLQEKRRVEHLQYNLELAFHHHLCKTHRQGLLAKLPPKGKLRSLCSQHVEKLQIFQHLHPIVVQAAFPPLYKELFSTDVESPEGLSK
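Using a luciferase readout, inhibitors were identified by reduced reporter activity in Drosophila cells coexpressing a copper-inducible Gal4–ROR gamma fusion and UAS-driven Photinus luciferase, incubated 20 hr after 700 uM copper sulfate.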
HepG2 tox = counter-screen for TGF-b inhibitors: cytotoxicity in HepG2 cells; AID 588856; HepG2 CAGA-GFP viability, ATP luminescence, 18 h; actives 0.76% (n = 410,000); Potency, µM (doses to about 46.1 µM), without a hit: at the highest dose activity change, negative = cytotoxicity, hits mostly cytotoxic
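HepG2 CAGA-GFP cells (1000/well, DMEM with 1% FBS) received compound, then TGF-beta at 500 pg/mL final, and were incubated 18 hours at 37 degrees C. Viability was read by CellTiter-Glo luminescence. Media-only wells were set as complete cell-killing and DMSO as no toxicity.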
ATXN2 expr inh = inhibitors of ATXN2 expression. HEK-293 ATXN2-luciferase reporter, luminescence, 24 h. Potency, µM (highest dose often 57 µM), for the others: at the top dose activity change, negative = inhibition, hits mostly inhibitors. actives 0.72% (n = 360,000); further: on the % scale 0 is the no-effect control and ±100 the full control effect; nearly all actives have a fitted effect of over 55% in size
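ATXN2-luciferase reporter cells (luciferase flanked by upstream and downstream ATXN2 gene portions) were treated 24 h at 37 °C with compounds at up to 57 uM. SteadyGlo luminescence gave expression; GF-AFC fluorescence gave viability.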
Gal4-VP16 FLuc = inhibits Gal4-VP16 luciferase reporter, ROR gamma counter-screen | AID 2546 | Drosophila S2 Gal4-VP16 UAS-luciferase, luminescence, 20 h | Potency, µM (doses to about 53.6 µM), without a hit: top-dose activity, negative = inhibition, usual class: inhibitors | actives 3.5% (n = 310,000);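 further: Gal4-VP16 expression switched on by copper sulfate through the metallothionein promoter; on the % scale 0 is the no-effect control and ±100 the full control effect; nearly all actives have a fitted effect of over 50% in size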
TGFb inhibitor = TGF-b pathway inhibition; actives 1.2% (n = 410,000); AID 588855; HepG2 CAGA-GFP TGF-b/SMAD3 reporter, GFP fluorescence, 18 h; TGF-beta stimulated, 500 pg/mL final; Potency, µM (series often up to 46.1 µM), for inactives: at the highest dose activity, negative = inhibition, hits mostly inhibitors; further: on the % scale 0 is the no-effect control and ±100 the full control effect; nearly all actives have a fitted effect of over 65% in size
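Smad-responsive CAGA-GFP expression was quantified in HEPG2 cells exposed to compounds and 500 pg/mL final TGF-beta for 18 h at 37 degrees C; unstimulated wells defined full inhibition.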
S2 tox = reduces viability in counter-screen for ATXN expression inhibitors | S2 cells (HEK-293 line with an ATXN2-luciferase reporter) viability, CellTiter-Fluor protease fluorescence, 24 h | Potency, µM (top dose mostly 56.7 µM), actives largely listed as cytotoxic | actives 0.49% (n = 400,000); further: nearly all actives have a fitted effect of over 40% in size
Starred values were filed as active, the others as inactive; i = inactive; u = inconclusive; x = not tested or not shown; ! = not confirmed by another sample; [ ] = dose if it differs, or a comment. Only some compounds are listed: those with a hit (about 6.3% of all), similar ones and a draw of the others. The call rests on the fitted dose curve; in most records, active means well fitted curve in the direction sought with a large enough effect; inconclusive means small, poorly fitted or top-dose-only effect, or another doubt; inactive means no such curve, though single readings can be large; an effect the other way counts as inactive or inconclusive. Potency means the concentration at half of the fitted maximal effect.

SMILES	RORgamma inh	HepG2 tox	ATXN2 expr inh	Gal4-VP16 FLuc	TGFb inhibitor	S2 tox
[N-]=[N+]=[N-]	18%	x	x	6%	x	x
COc1ccc(C(c2nnnn2-c2c(C)cccc2C)N2CCC(n3c(=O)[nH]c4ccccc43)CC2)cc1 (stereo not drawn)	x	-46%	u	x	u	u
COC1=C(C)C(=O)c2c(c(COC(N)=O)c3n2C[C@@H]2[C@@H]3N2C)C1=O (stereo partly drawn)	x	7.1µM*	x	x	4.5µM*	x
CCCCCn1c(=O)c(C(=O)NCc2ccncc2)c(O)c2ccccc21	3.5µM*	-2%	u	4.5µM*	u	i
C[C@H]1[C@@H]2Cc3ccc(O)cc3[C@@]1(C)CCN2C	x	x	-9%[288 µM]	x	x	u
CC(C)(O)/C=C/C(=O)[C@](C)(O)C1[C@H](O)C[C@@]2(C)C3CC=C4C(C[C@H](O)[C@@H](O)C4(C)C)[C@]3(C)C(=O)C[C@]12C (stereo partly drawn)	x	3%	u	x	0.71µM*	u
Cc1ccc(C)c(-n2c(C)nc3ccccc3c2=O)c1	24%	0%	x	-9%	0%	u
CC(C)(C)c1ccc(C(=O)NC(=S)Nn2cnnc2)cc1	14µM*	-2%	17%	u	9%	u
Cc1cccc(-n2c(/C=C/c3ccccc3O)nc3ccccc3c2=O)c1	x	-22%	x	x	11µM*	x
CC(=O)c1ccc(Oc2nc(C)nc3c2oc2ccccc23)cc1	x	-24%	-14%	x	u	i
Cc1ccccc1C(=O)Nc1ccc(C(=O)OCc2cc(=O)n3nc(C4CC4)sc3n2)cc1	x	-23%	u	x	10%	u
O=[N+]([O-])c1ccc(Sc2nc3ccccc3o2)c([N+](=O)[O-])c1	u	13µM*	u	3%	u	x
COC(=O)C[C@@](O)(CCC(C)(C)O)C(=O)O[C@@H]1C(OC)=C[C@]23CCCN2CCc2cc4c(cc2[C@@H]13)OCO4	0.089µM*	x	x	0.11µM*	x	x
CC(=O)O[C@H]1CC[C@]2(C=O)C3CC[C@]4(C)[C@@H](C5=CC(=O)OC5)CC[C@]4(O)C3CC[C@]2(O)C1 (stereo partly drawn)	-5%	-34%	x	5%	11µM*	x
CC(C)C[C@H](NC(=O)[C@H](Cc1ccccc1)NC(=O)CNC(=O)[C@@H](COC(C)(C)C)NC(=O)[C@@H](N)Cc1ccc(O)cc1)C(=O)N[C@H](C(=O)O)[C@@H](C)OC(C)(C)C	12%	x	x	-11%	x	x
BrC(Br)Br	0%	x	x	-6%	x	x
CCC(=O)[C@@H](C)[C@@H](O)[C@H](C)C[C@@H](C)C1OC(=O)C[C@@]2(O)CC=C(C)C(O2)C(C)=CCCC[C@H](O[C@H]2C[C@@H](OC(N)=O)[C@H](O)[C@@H](C)O2)C=C[C@H](C)C[C@H]1C (stereo partly drawn)	x	x	-54%	x	x	14µM*
COC1=CC(=O)OC(CCc2ccccc2)C1 (stereo not drawn)	14%	x	x	-1%	x	x
O=c1[nH]c(=S)n(CCC2=CCCCC2)c(O)c1/C=N/N1CCOCC1	u	27%	x	-5%	21%	i
COC(=O)c1ccc(CN2CCN(Cc3ccccc3)CC2)cc1	-14%	47%	-10%	0%	-14%	i
C/C1=C/C(=O)O[C@@H]2C[C@@H](CC[C@H](C)/C=C\CC1)O[C@@](O)(C1CSC(=O)N1)C2 (stereo partly drawn)	-9%	x	x	6%	x	x
Cc1cccc(-n2c(/C=C/c3ccc([N+](=O)[O-])o3)nc3ccccc3c2=O)c1	19%	-25%	14µM*	u	u	u
ClC=CCl	5%	x	x	-9%	x	x
Cc1ccc([C@H]2C[C@@H](O)[C@H](n3cc(COC(=O)c4ccccc4)nn3)CN2CC2CCCCC2)cc1	x	-9%	0%	x	0%	i
Clc1ccc(C(Cn2ccnc2)OCc2csc3c(Cl)cccc23)c(Cl)c1 (stereo not drawn)	x	-99%	22µM*	x	u	x
Cn1c(NN=O)nc2ccccc21	0.035µM*	-25%	u	u	u	14µM*

Screening results from PubChem.
